Rows were chosen to be rich in hits. Some 8% of all compounds tested hit in one or more screens of this group.
Marburg entry inh – inhibitors of Marburg virus binding or cell entry; Marburg virus pseudotyped entry inhibition, cell reporter; Potency, µM (series often up to 37.8 µM), actives largely listed as inhibitors; actives 1.8% (n = 300,000); calls by dose curve; tested in HEK293 cells
LASV entry inh – inhibitors of Lassa virus binding or cell entry | Lassa virus pseudotype entry inhibition, cell reporter | Potency, µM (top dose mostly 37.9 µM), hits mostly inhibitors | actives 1.2% (n = 300,000); calls by dose curve; tested in HEK293 cells; note: nearly all actives have a fitted effect of over 50% in size
SARS PLP yeast – SARS-CoV PLP inhibition in yeast | S. cerevisiae expressing SARS-CoV PLpro, growth rescue | Potency, µM (highest dose often 32.9 µM), most hits filed as activators | actives 0.19% (n = 330,000) | AID 485353; calls by dose curve; note: nearly all actives have a fitted effect of over 55% in size
FMDV antiviral – blocks foot and mouth disease virus; Potency, µM (titrated, usually from 57.9 µM), hits mostly inhibitors; actives 1.2% (n = 410,000); FMDV antiviral cell-based qHTS; calls by dose curve; tested in HEK293T cells; note: read-out not given here; nearly all actives have a fitted effect of over 45% in size
HCV inhibitor – inhibitors of hepatitis C virus infection; Potency, µM (highest dose often 41.8 µM), most hits filed as inhibitors; actives 3.4% (n = 340,000); Huh7.5.1 HCVcc-Cre infection, luciferase reporter, 44 h; AID 651820; active = well fitted inhibition curve with a large enough effect; inconclusive = small, poorly fitted or top-dose-only effect, or another doubt; inactive = no such curve, though single readings can be large or run the other way
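Cells (1,000/well) were plated 4 h before compound, then infected with HCVcc-Cre virus (~0.5 moi). After 44 h further culture, infection was read as luciferase luminescence following a 15 min substrate incubation at room temperature.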
HCMV inh – inhibitors of human cytomegalovirus. activity change, negative = inhibition, % at 57.5 µM. actives 4.5% (n = 410,000). AID 1259415. HFF cells, HCMV-luciferase reporter, 72 h; hits give low values; in the data active = activity change below about -60%; inconclusive = no clear call, values can overlap the other calls; inactive = above about -39%
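Steps: HFFs plated, 16 h 37C; compounds added; HCMV-luciferase added to MOI 1 PFU/cell; 72 h 37C; OneGlo reagent, 5 min room temperature; luminescence read, normalized to controls.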
A number is an active result; i = inactive; ? = inconclusive; nt = no result given; ! = a repeat was not active; [ ] = another dose, or the depositor's remark.

SMILES	Marburg entry inh	LASV entry inh	SARS PLP yeast	FMDV antiviral	HCV inhibitor	HCMV inh
Cc1nn(Cc2ccc(Cl)c(Cl)c2)c(C)c1NC(=O)c1cc(CC(C)C)on1	nt	nt	i	?	11.2µM	i
COc1ccc(-c2noc(CCC(=O)NC3CCCCCC3)n2)cc1	nt	nt	i	i	i	i
CCOC(=O)N1CCc2c(sc(NCc3sccc3C)c2C(=O)Nc2ccc(OC)cc2OC)C1	nt	?	nt	32µM	nt	-85
O=C(Nc1ccccc1C(F)(F)F)N1CCOc2ccc(Cl)cc21	nt	?	nt	i	nt	i
COc1ccc2c(c1)C13CCCCC1C(C2)N(C)CC3 (stereo not drawn)	11µM	?	nt	nt	nt	nt
CCOC(=O)C1(CCOc2ccccc2)CCN(Cc2cccc(OC)c2)CC1	nt	nt	nt	i	11µM	i
O=[N+]([O-])c1ccc(CSc2ncnc3c2ncn3C2OC(CO)C(O)C2O)cc1 (stereo not drawn)	nt	nt	nt	i	nt	nt
CCN(CC)CC(=O)Nc1cccc(S(=O)(=O)N2CCCC2)c1	i	i	i	i	?	-91
CCOc1ccc2oc(=O)cc(CN3CCN(C(=O)c4ccc(Cl)cc4)CC3)c2c1	i	i	nt	i	nt	-67
CN1CCN(c2ccnc(-c3ccc(N(C)C)cc3)n2)CC1	nt	nt	nt	i	nt	nt
O=C(C1CCN(c2ncnc3c2nc2n3CCCCC2)CC1)N1CCN(c2ccc(Cl)cc2)CC1	nt	i	nt	i	nt	?
Cc1ccc2nc(C3CCN(S(=O)(=O)c4ccc5ccccc5c4)CC3)[nH]c2c1	?	?	nt	nt	?	-80
Cc1ccc(NC(=O)CNc2cccc(S(=O)(=O)N3CCCC3)c2)cc1F	?	i	i	i	?	i
Cc1cc(C)c(OCC(=O)NCC2COc3ccccc3O2)c(C)c1 (stereo not drawn)	3.5µM	i	i	i	i	i
Cc1cc(NC(=O)CSc2nnc(-c3ccco3)n2C)no1	nt	nt	i	i	i	-60
O=C(Nc1cc(Sc2nc3ccccc3s2)cc([N+](=O)[O-])c1)c1ccccc1F	?	?	?	i	10µM	i
CN(Cc1cnc2nc(N)nc(N)c2n1)c1ccc(C(=O)N[C@@H](CCC(=O)O)C(=O)O)cc1	0.0398µM!	?	nt	?	?	-99.3
CCCCNS(=O)(=O)c1ccc2nc(SCC(=O)c3ccccc3OC)[nH]c2c1	?	i	i	i	?	-79
COc1ccc(C(=O)Nn2c(SCC(=O)NCC3CCCO3)nc3ccccc3c2=O)cc1 (stereo not drawn)	?	7.3µM	i	11µM	i	?
CCN1CCc2nc3sc(C(=O)c4ccccc4)c(N)c3cc2C1	?	i	nt	i	nt	i
O=C(Cn1nc(CNc2ccc(Cl)cc2)[n+]2c1CCCCC2)c1ccccc1	i	i	i	i	i	?
CCc1ccc(CNC(=O)c2cc3c(C)nc4ccccc4c3o2)cc1	nt	nt	i	?	11µM	-64
Cc1cccc(N2CCN(C(=O)c3nn(C)c4c3CS(=O)(=O)c3ccccc3-4)CC2C)c1 (stereo not drawn)	nt	i	i	?	?	i
CC1(C)COC(/C=C/c2ccc([N+](=O)[O-])cc2)=N1	?	?	i	i	?	-101.0
COC(=O)c1nnn(-c2ccccc2)c1N	?	i	i	i	?	i
SMILES	Marburg entry inh	LASV entry inh	SARS PLP yeast	FMDV antiviral	HCV inhibitor	HCMV inh
Cc1cc(NCC2CCCCC2)nc2ccccc12	1µM	nt	i	i	?	i
COc1ccc(-c2[nH]c3ccccc3c2SCCNC(=O)c2ccccc2)cc1	?	?	i	i	13µM	i
O=C(NC1CC(=O)N(c2ccc(Cl)cc2)C1)c1cccs1 (stereo not drawn)	nt	i	nt	i	nt	i
Cc1cc(=O)c2ccccc2n1CC(=O)NCc1ccccc1	10µM	?	i	?	?	-71
COc1cc(-c2cc(C)c3cccc(OC)c3n2)cc2c1OCCN(C(=O)CC1NC(=O)c3ccccc31)C2 (stereo not drawn)	nt	nt	nt	i	nt	nt
O=C(COc1ccccc1)Nc1ccc2c(c1)Cc1cc(NC(=O)COc3ccccc3)ccc1-2	i	i	i	i	?	-80.1
COc1ccc(-c2cc3nc(C)cc(N)n3n2)cc1	?	?	i	i	i	i
COc1ccc(-c2nc3n(n2)C(=O)C[C@@H](c2ccco2)S3)cc1	i	nt	nt	nt	nt	nt
CC(O)CNc1nc2sc3c(c2c(=O)n1CCc1ccccc1)CCCCC3 (stereo not drawn)	?	26µM	i	i	i	i
N#Cc1nc(-c2ccccc2Cl)oc1NCC1CCCO1 (stereo not drawn)	nt	nt	i	i	12.6µM	i
CC(=O)N1CCN(c2ccc(NC(=O)c3ccc(C(C)(C)C)cc3)cc2)CC1	?	?	i	nt	?	-86
COc1ccc(CCNc2cc(C)nc3c(-c4ccccc4OC)cnn23)cc1OC	11.2µM	i	i	i	12.6µM	nt
CC(C)COP(=O)(c1ccc(N(C)C)cc1)C(O)c1ccccc1F (stereo not drawn)	i	i	i	i	3.55µM	i
CCOC(=O)c1c(C)[nH]c(C(=O)OCC(=O)Nc2cc(Cl)ccc2OC)c1C	?	i	i	i	i	i
CN(C)CCNc1nc2sc3c(c2c(=O)n1CCc1ccccc1)CCCCC3	nt	nt	i	i	?	-99
Cc1ccc(OCCNC(=O)c2cc(C3CC3)nc3c2cnn3C(C)C)cc1	nt	nt	i	i	12.6µM	i
CCC(Oc1ccc2c(=O)c(-c3ccccc3OC)coc2c1)C(=O)OCc1ccccc1 (stereo not drawn)	?	i	i	20µM	?	i
COc1cccc(-c2nc(N3CCNCC3)c3ccccc3n2)c1	nt	nt	nt	i	nt	nt
c1ccc(-c2nn3cnnc3c3ccccc23)cc1	nt	nt	i	i	?	i
N#Cc1nc(-c2cccc3ccccc23)oc1N1CCCCC1	?	i	i	i	i	i
Cc1ccc(C2CC(C(F)(F)F)n3nc(C(=O)NCc4c(C)nn(C)c4C)c(Cl)c3N2)cc1 (stereo not drawn)	12µM!	?	i	25µM	8.9µM	?
Cc1ccc2c(c1)nnn2C1CCN(S(=O)(=O)c2ccc3ccccc3c2)CC1	i	?	i	?	?	-64
CN(CC(=O)Nc1ccc(S(=O)(=O)N2CCCC2)cc1)Cc1ccc(Cl)cc1	?	?	i	i	?	i
COc1cc(OC)c(OC)cc1/C=C1\CC(C)C/C(=C\c2cc(OC)c(OC)cc2OC)C1=O (stereo not drawn)	nt	nt	i	13µM	?	-99
O=C(Cc1ccc(Cl)cc1)NCC(c1cccs1)S(=O)(=O)c1ccc(F)cc1 (stereo not drawn)	nt	?	nt	i	nt	i
SMILES	Marburg entry inh	LASV entry inh	SARS PLP yeast	FMDV antiviral	HCV inhibitor	HCMV inh
CC(N)(COP(=O)(O)O)C(=O)O (stereo not drawn)	nt	nt	nt	i	nt	nt
CCOC(=O)[C@]12Cc3cc(OC)ccc3[C@H]1N(Cc1ccccc1)C(=O)c1cc(F)c(F)cc12	nt	nt	nt	i	i[8.37 µM]	i
OCCN1CCN(C(c2cccs2)c2ccc3cccnc3c2O)CC1 (stereo not drawn)	i	nt	i	nt	nt	nt
O=[N+]([O-])c1cc(C(F)(F)F)cc([N+](=O)[O-])c1Sc1n[nH]c(C(F)(F)F)n1	i	i	i	6.3µM	i	i
COc1ccccc1-c1oc2ccccc2c1C#CCO	nt	nt	i	i	i	i
Oc1nc(Nc2cccc(Cl)c2)sc1/C=C1\C=Nc2ccccc21	?	?	i	?	i	i
Cc1cccc(Cc2nnc(CCC(=O)N(C)C3CCOC3)o2)c1 (stereo not drawn)	?	i	i	i	i	-70

Bioassay records deposited in PubChem BioAssay by National Center for Advancing Translational Sciences (NCATS).
